# Measured values reported in PubChem BioAssay AID2690 (NMMLSC, 2010).
# The campaign covered roughly 330,000 compounds. About 590 (0.18%) were called active. This is one part of a sample in which actives are shown more often than they occur.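 The calls were made as follows: active = superoxide response under a set limit, about three screen SD below normal (cut at about 65% in these data); inactive = the rest.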
# Test: yeast aging ROS inhibitors as calorie-restriction mimetics – HTS, primary screen (AID 2690);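 also: yeast aged for seven days with compound at 30 °C before DHE staining; 100% = average MFI of all compound-treated wells on the plate with controls excluded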
# Conditions: S. cerevisiae aged cells, superoxide DHE fluorescence; at 10 µM; hits give low values
row,Structure (SMILES),superoxide response (% of plate mean)
1,O=[N+]([O-])c1cc(S(=O)(=O)Nc2cccc(Cl)c2)ccc1N=Nc1c(O)[nH]c2ccccc12,91.3% (inactive)
2,COC(=O)c1ccc(NC(=S)Nc2cccc(C)n2)cc1,105% (inactive)
3,CC1(C)CC(=O)C=C(c2cccc3c2Oc2ccccc2S3)C1,109% (inactive)
4,COc1ccc(OC)c(NC(=O)Cc2cccs2)c1,102% (inactive)
5,Cc1ccccc1N1CCN(S(=O)(=O)c2ccc3ccccc3c2)CC1,95.3% (inactive)
6,Cc1ccc(-n2cnc3ncnc(-c4ccccc4)c32)cc1,108% (inactive)
7,Cc1cc2c(C)nc(N/N=C/c3ccccc3)nc2o1,97.9% (inactive)
8,Cc1ccc(N2CCN(S(=O)(=O)c3ccc(F)cc3)CC2)c(C)c1,106% (inactive)
9,Cc1cc(C)cc(NC(=O)COC(=O)c2cc(C)oc2C)c1,95.1% (inactive)
10,Cc1ccc(C23CC4CC(CC(C(=O)NCC(=O)O)(C4)C2)C3)cc1,62.1% (active)
11,COc1cccc(NC(=S)NCCCN2CCOCC2)c1,96.1% (inactive)
12,O=C(COc1ccc([N+](=O)[O-])cc1Cl)Nc1ccc2[nH]c(=O)[nH]c2c1,111% (inactive)
13,CCOc1ccc(N2CC(C(=O)N/N=C/c3sccc3C)CC2=O)cc1 (centres undefined),100% (inactive)
14,CCCC(NC(=O)c1ccco1)c1nc2ccccc2[nH]1 (centres undefined),103% (inactive)
15,O=C(NCC1CCN(Cc2ccccc2Cl)CC1)Nc1cccc(Cl)c1,103% (inactive)
16,CN(C)c1ccc(C=NCCc2ccc(S(N)(=O)=O)cc2)cc1,82.2% (inactive)
17,CCN(CC)S(=O)(=O)c1cc([N+](=O)[O-])ccc1NNC(=O)Nc1ccccc1,101% (inactive)
18,COc1cccc(NC(=O)NCCN2CCCCC2)c1,34.4% (active)
19,CC[C@@H]1CCCCc2ccccc2[C@@H](C(=O)C[C@H](O)CC(C)=O)OC1=O,98.3% (inactive)
20,Cn1c(CSCC(=O)Nc2ccccc2)nnc1SCc1ccccc1,118% (inactive)
21,CN(C)c1ccc(/C=N/NC(=O)C(O)c2ccc(Br)cc2)cc1 (centres undefined),110% (inactive)
22,C=CCn1c(SCc2ccccc2)nc2c1c(=O)[nH]c(=O)n2C,102% (inactive)
23,Cc1ccc2c(cnn2C(=O)CCC(=O)NC2CCCC2)c1,96.7% (inactive)
24,COc1ccc(/C(C)=N/Nc2cc(C(F)(F)F)ccc2Cl)c(OC)c1,87.7% (inactive)

row,Structure (SMILES),superoxide response (% of plate mean)
1,Clc1nc(NC2CCCC2)nc(N2CCOCC2)n1,104% (inactive)
2,CCn1cc(C(=O)NCCO)c(=O)c2cc(F)c(N3CCN(C)CC3)cc21,99.8% (inactive)
3,NC(=O)CSc1c[nH]c2ccccc12,97.2% (inactive)
4,Cc1cc(OCc2cc(C(=O)NCc3cc(C(C)C)no3)no2)cc(C)c1Cl,111% (inactive)
5,O=C(NC1CCCC1)C1CC(=O)N(c2ccc(F)cc2)C1 (centres undefined),96.9% (inactive)
6,COc1ccc(-c2c(-c3cc(OC)cc(OC)c3)n(C)c3ccc(-c4ccn[nH]4)cc23)cc1,87% (inactive)
7,Cc1ccc(-c2nc(CS(=O)CC(=O)NC3CCCC3)c(C)o2)cc1 (centres undefined),108% (inactive)
8,CCn1c2ccccc2c2cc(CC(N)=O)ccc21,105% (inactive)
9,CCOc1c(N2CCCCC2)c(=O)c1=O,105% (inactive)
10,COc1cc(N2C(=O)c3ccccc3C2=O)c(Cl)cc1C(=O)OCC(=O)N1CCOCC1,106% (inactive)
11,COc1ccc(CNC(=O)C2CC(c3ccc(C(F)(F)F)cc3)=NO2)cc1 (centres undefined),103% (inactive)
12,COc1cc(C(=O)NCc2ccc(-n3cccc3)cc2)cc(OC)c1OC,99.9% (inactive)
13,COc1ccc(C(C)C)cc1S(=O)(=O)Nc1ncn[nH]1,87.8% (inactive)
14,OCCC1CN(Cc2cnc(-c3ccccc3)s2)CCN1CCc1ccccc1 (centres undefined),88.7% (inactive)
15,Cc1ccc(NC(=O)CN2CCC3(O)CCCCC3C2c2ccc3c(c2)OCO3)c(C)c1 (centres undefined),95% (inactive)
16,C/C(=N\NS(=O)(=O)c1cccc([N+](=O)[O-])c1)c1cc2ccccc2o1,107% (inactive)
17,CN1CCN(CC(=O)C23CC4CC(CC(C4)C2)C3)CC1,101% (inactive)
18,N#Cc1cccc(NC(=O)CN2CCCCCC2)c1,94.7% (inactive)
19,CCc1ccccc1NC(=O)CN(C)C(=O)c1cc(C2CC2)nn1-c1ccccc1,117% (inactive)
20,Cc1cc(C(F)F)n2nc(C(=O)Nc3ccc(S(=O)(=O)NC45CC6CC(CC(C6)C4)C5)cc3)nc2n1,62.8% (active)
21,CCc1ccc(-c2nc(SCC(=O)NC3CCCC3)n[nH]2)cc1,109% (inactive)
22,Clc1ccc2nc(CSc3ccccc3)cn2c1,99.1% (inactive)
23,O=S(=O)(NCCCCCCNS(=O)(=O)c1c(F)cccc1F)c1ccc2c(c1)OCCO2,104% (inactive)
24,CSc1sc(C(=O)NNC(=O)c2ccc(Cl)cc2)c2c1C=CCC2,61.9% (active)

row,Structure (SMILES),superoxide response (% of plate mean)
1,CC(=O)NC1=NN(C(C)=O)C(C)(c2ccc(C)cc2)S1 (centres undefined),108% (inactive)
2,CC[C@]12c3[nH]c4cc(CCC(=O)N(C)C)ccc4c3CCN1C(=O)[C@@H](CC(=O)NCC13CC4CC(CC(C4)C1)C3)C[C@@H]2C(=O)N1CCN(C(=O)C2CC2)CC1,120% (inactive)
3,O=C(NC1CCC(O)CC1)c1ccc(S(=O)(=O)NCc2ccco2)cc1 (centres undefined),102% (inactive)
4,COc1ccc2c(c1)OC(O)(C(F)(F)C(F)F)CC2=O (centres undefined),82.7% (inactive)
5,CSCCC(NS(=O)(=O)c1ccccc1F)C(=O)N1CC=C(c2ccccc2)CC1 (centres undefined),105% (inactive)
6,COc1cc(NS(=O)(=O)c2ccc(NC(=O)CN3C(=O)c4ccccc4C3=O)cc2)ncn1,87.5% (inactive)
7,CC(=O)NC1=NN(C(C)=O)C(C)(c2ccc(Cl)s2)S1 (centres undefined),102% (inactive)
8,CN(C)C(=O)c1coc2nc3ccccc3nc12,90.3% (inactive)
9,CCc1ccccc1NC(=O)NCCN1CCCCC1,92.8% (inactive)
10,Cc1cccc2[nH]c(CN(C)C(=O)C3CCC(=O)N(CCc4ccccc4)C3)nc12 (centres undefined),102% (inactive)
11,CCOc1ccccc1NC(=O)C1CCCN(C(=O)Nc2ccccc2)C1 (centres undefined),92.4% (inactive)
12,Cc1ccc(C(=O)OCC(=O)NC(=O)Cc2ccccc2)c(O)c1,110% (inactive)
13,Nc1nnn(CC(=O)N/N=C/c2ccc(O)cc2)n1,92.6% (inactive)
14,COC(=O)CNC(=O)c1ccc(OC2CCN(C(=O)C3CC3)CC2)cc1,64% (active)
15,O=C(NNC(=O)c1cc(S(=O)(=O)N2CCCCC2)ccc1Cl)c1ccccc1O,95.4% (inactive)
16,Cc1ccsc1C(=O)OCC(=O)NCCc1ccccc1,92.1% (inactive)
17,Cc1cc(NC(=O)CN2C(=O)NC(CCc3ccccc3)C2=O)no1 (centres undefined),82.4% (inactive)
18,CCC(=O)N(C)C(c1ccccc1Cl)c1nnnn1-c1c(C)cccc1C (centres undefined),107% (inactive)
19,O=C(NNC(=O)C1C2CCC(C2)C1C(=O)O)c1ccc(Cl)cc1 (centres undefined),97.2% (inactive)
20,O=C(COC(=O)CCCNC(=O)c1ccc(Cl)cc1)Nc1cc(Cl)ccc1Cl,98.1% (inactive)
21,Cc1c(NC(=O)CN(C)CC(=O)Nc2ccc(F)c(F)c2F)c(=O)n(-c2ccccc2)n1C,91.2% (inactive)
22,CCOC(=O)c1c(C)nn(-c2ncccc2NC(=O)CCC(=O)O)c1C,122% (inactive)
23,COc1ccc(CN(C)C(=O)Cc2c[nH]c3ccccc23)c(OC)c1OC,99.6% (inactive)
24,Cc1cc2oc(=O)cc(-c3ccccc3)c2c(C)c1-c1ccc(OC(F)(F)F)cc1,94.1% (inactive)

row,Structure (SMILES),superoxide response (% of plate mean)
1,O=C(O)C1CCN(S(=O)(=O)N2CCOCC2)CC1,126% (inactive)
2,COc1ccc(C2=NN(c3nc4ccccc4s3)C(=O)C2)cc1,51% (active)
3,CCN(CC)N=Nc1cccc(NC(C)=O)c1,96.8% (inactive)
4,CC1(C(=O)NCCc2c[nH]c3ccccc23)C=CC2(CCCCC2)N1C(=O)c1ccccc1 (centres undefined),93.9% (inactive)
5,COc1ccc(Nc2nc(NCc3ccco3)nc(N/N=C/c3ccccc3Cl)n2)cc1,99.5% (inactive)
6,CNC(=O)c1cc2c(ccc3ccccc32)oc1=N,90% (inactive)
7,Nc1nnn(CC(=O)N/N=C/c2ccccc2)n1,65% (active)
8,Cc1csc2ncc(C(=O)N(Cc3ccccc3)c3ccccn3)c(=O)n12,92.8% (inactive)
9,CCCCCCn1cc(C(=O)O)c(=O)c2cc(F)c(N3CCCCC3)cc21,91.2% (inactive)
10,CN=C(Nc1cccc(S(=O)(=O)N2CCOCC2)c1)c1ccccc1,96.6% (inactive)
11,Cc1cccc(CN2CCC(CNC(=O)Nc3ccc(F)c(Cl)c3)CC2)c1,92.6% (inactive)
12,CC(C)(C)NC(=O)c1cccc(NC(=O)Cc2ccc(Br)cc2)c1,91.5% (inactive)
13,O=C(CCc1ccccc1)Nc1ccc(NC(=O)C2CCCCC2)nc1,91.3% (inactive)
14,CCOC(=O)NNC(=O)c1ccc(Cl)cc1,96.8% (inactive)
15,NC(=O)Cc1ccc2c(c1)[nH]c1ccccc12,40.8% (active)
16,Cc1cccc2c1cnn2C(=O)CCC(=O)NC1CCCCC1,82.7% (inactive)
17,O=C(Cn1nnc(-c2ccccc2)n1)N/N=C/c1ccc(-c2ccc(Cl)cc2)o1,92.1% (inactive)
18,CCCCNC(=O)C1CCCN(S(=O)(=O)c2ccc(S(=O)(=O)NCC(C)C)cc2)C1 (centres undefined),102% (inactive)
19,COC(=O)c1ccc(NC(=O)CSc2nncc3ccc(OC)c(OC)c23)cc1,119% (inactive)
20,Cc1c2cn[nH]c(=O)c2c(C)n1Cc1ccc(F)cc1,86.5% (inactive)
21,CCCC1NC(=S)NC(C)=C1C(C)=O (centres undefined),92.8% (inactive)
22,CC(C)=NN1C(=O)c2ccccc2NC1(C)C,102% (inactive)
